# This is a sample that favours compounds with a hit; in the whole collection about 2.4% have one here.
# Pol eta inh: blocks human DNA polymerase eta activity; Q9Y253; recombinant Pol eta, fluorescent DNA replication assay; Potency, µM (doses to about 114 µM), for the others: at the top dose activity change, negative = inhibition, hits mostly inhibitors; actives 1.2% (n = 390,000); AID 588591; further: on the % scale 0 is the no-effect control and ±100 the full control effect
#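 Pol eta (10 nM) was preincubated with compounds for 15 min at room temperature, after which fluorescent replication substrate (50 nM final) was added to start the reaction. Fluorescence was read kinetically at 0 and 10 min.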
# TDP1 block: blocks human tyrosyl-DNA phosphodiesterase 1; Q9NUW8; recombinant TDP1, AlphaScreen DNA substrate cleavage; Potency, µM (titrated, usually from 130 µM), inactives show top-dose activity change, negative = inhibition, hits mostly inhibitors; actives 0.28% (n = 350,000); further: on the % scale 0 is the no-effect control and ±100 the full control effect; nearly all actives have a fitted effect of over 40% in size
#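 Here, a 5' biotin and 3' phosphotyrosine-FITC DNA oligonucleotide reports Tdp1 activity: intact substrate bridges AlphaScreen beads, while cleavage leaves a 3' phosphate and drops signal. All incubations at room temperature.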
# POLI inh: inhibitors of human DNA polymerase iota; Q9UNA4; Pol iota fluorescent replication assay, 10 min; Potency, µM (highest dose often 115 µM), inactives show at the top dose activity, negative = inhibition, actives largely listed as inhibitors; actives 1% (n = 390,000); AID 588590
#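 Pol iota at 10 nM preincubated 15 min with compounds at room temperature; reaction started with fluorescent substrate, 50 nM final. Fluorescence read kinetically at 0 and 10 min; buffer-only wells as negative control.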
# Pol kappa inh: blocks human DNA polymerase kappa activity | Potency, µM (series often up to 107 µM), without a hit: top-dose activity, negative = inhibition, actives largely listed as inhibitors | Q9UBT6 | actives 0.53% (n = 400,000) | purified Pol kappa, fluorescent DNA synthesis assay, 10 min; further: on the % scale 0 is the no-effect control and ±100 the full control effect
#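 Pol kappa 10 nM + cpd, 15 min RT; start w/ substrate 50 nM final; fluorescence kinetic read, 0 and 10 min. Neg ctrl: buffer, no enzyme.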
# Pol beta inh: DNA polymerase beta (human) inhibition | Potency, µM (highest dose often 114 µM), without a hit: top-dose activity change, negative = inhibition, most hits filed as inhibitors | actives 1.3% (n = 340,000) | Pol beta primer extension/strand displacement, fluorescence kinetic | P06746; further: on the % scale 0 is the no-effect control and ±100 the full control effect
#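 Human Pol beta at 10 nM; strand-displacement substrate 50 nM final. Compound exposure 15 min at room temperature before start, reaction 10 min at room temperature.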
# FEN1 inh-1: inhibitors of human flap endonuclease 1 | P39748 | Recombinant FEN1 flap cleavage, fluorescence, 15 min | Potency, µM (titrated, usually from 114 µM), for the others: at the top dose activity change, negative = inhibition, usual class: inhibitors | actives 0.35% (n = 390,000); further: on the % scale 0 is the no-effect control and ±100 the full control effect; nearly all actives have a fitted effect of over 65% in size
#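 With each library titrated from low to high concentration, compounds met 10 nM FEN1 for 15 min at room temperature before 50 nM substrate was added; readings at 0 and 15 min fed four-parameter Hill curve fits.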
# FEN1 inh-2: FEN1 inhibition, cherry-pick retest; shares compounds with FEN1 inh-1; FEN1 flap cleavage, TAMRA/BHQ2 fluorogenic DNA substrate; Potency, µM, hits mostly inhibitors; actives 79% (n = 880); further: nearly all actives have a fitted effect of over 60% in size
# * hit, by the source's call; u = inconclusive; x = not tested or not shown; [ ] = another dose, or the depositor's remark. The call rests on the fitted dose curve; in most records, active means well fitted curve in the direction sought with a large enough effect; inconclusive means small, poorly fitted or top-dose-only effect, or another doubt; inactive means no such curve, though single readings can be large; an effect the other way counts as inactive or inconclusive. Potency means the concentration at half of the fitted maximal effect.
SMILES,Pol eta inh,TDP1 block,POLI inh,Pol kappa inh,Pol beta inh,FEN1 inh-1,FEN1 inh-2
c1ccc2c(c1)Cc1cc3ccccc3nc1-2,-9.9%,5.7%,u,-12.7%,-9.1%,u,30.1*
Cc1c2cnn(CC(=O)N3CCCCC3)c(=O)c2c(C)n1Cc1ccc(Cl)cc1,10.6%,-5.1%,15.7%,-7.4%,-11.3%,17.9%,x
O=C(COC(=O)c1ccc([N+](=O)[O-])s1)c1ccc[nH]1,20µM*,-9.8%,89.1µM*,-28.8%,x,-21.9%,3.38*
CCOC(=O)Cn1c(=O)cc(-c2ccccc2)c2c(C)nn(C)c21,-10.9%,-3.2%,-5.4%,0.0%,11.6%,-15.9%,x
Cc1ccc(C(=O)CCC(=O)Nc2ccc(C)cn2)cc1,-16.1%,-0.1%,17.2%,-16.0%,x,-2.2%,x
CCOc1ccc(NS(=O)(=O)N(C)C)cc1,-8.2%,4.1%,20.5%,-8.2%,u,7.0%,x
Cc1ccc(C(=O)N/C(=C/c2ccc(-c3ccc([N+](=O)[O-])cc3)o2)C(=O)NCCCN(C)C)cc1,-24.4%,x,5.5%,-5.3%,x,u,42.6*
CC(=O)NCCNc1ncnc2ccc(-c3ccccc3C(F)(F)F)cc12,x,x,x,3.2%[60.1 µM],x,x,x
COc1ccc(NC(=O)c2ccc(N3C(=O)C4CC=C(Cl)CC4C3=O)cc2)cc1 (stereo not given),-0.7%,x,u,-14.9%,u,8.5%,x
CCN(CC)CCNc1ccc(CO)c2sc3ccccc3c(=O)c12,-17.7%,13.6%[56.1 µM],20µM*,u,15.8µM*,31.6µM*,33.8*
CCC1CCCCN1CCCNC(=O)c1cc2c(Cl)nc3ccc(C)cc3c2s1 (stereo not given),8.2%,3.8%,-11.2%,9.1%,-11.2%,89.1µM*,u
COc1cc(C(=O)NC2CCN(C)CC2)ccc1Nc1ncc2c(n1)N(C1CCCCC1)CCC(=O)N2C,-24.3%,x,u,-22.7%,x,u,37.9*
O=C(O)c1ccc2cccnc2c1O,-12.5%,-2.9%,35.9%,-23.4%,26.7%,22.4µM*,7.57*
CC1=NC(Nc2nc(C)c3ccccc3n2)=NC(C)(C)C1,-17.7%,6.2%,22.4%,10.7%,0.0%,39.8µM*,47.8*
COc1ccc(NC(=O)CSc2nc3c(c(=O)[nH]2)CN(Cc2ccccc2)CC3)cc1Cl,-8.9%,5.7%,33.9%,-12.3%,-1.3%,-14.8%,x
O=[N+]([O-])c1ccc(C=Nc2cccc3ccccc23)s1,u,8.2%,u,-13.3%,u,u,6.01*
O=C(Nc1ccc(C(=O)O)cc1)Nc1ccc([N+](=O)[O-])cc1,-29.5%,x,150.2%,-7.7%,12.0%,4.2%,x
O=C(CN(c1cccc(Br)c1)S(=O)(=O)c1ccccc1)N1CCc2ccccc2C1,-9.1%,-6.6%[12.3 µM],-0.2%,-0.6%,-13.8%,0.3%,x
O=C1CN(C(=O)COC(=O)c2ccc([N+](=O)[O-])o2)c2ccccc2N1,u,-14.5%,u,-24.9%,x,u,19*
CC1(C)C(=O)Nc2ccccc2N1C(=O)COC(=O)c1ccc([N+](=O)[O-])o1,u,-0.3%,-10.6%,-29.5%,x,20µM*,19*
CCN(C(=O)C(C)N1C(=O)/C(=C/c2cccs2)SC1=S)C1CCS(=O)(=O)C1 (stereo not given),-17.7%,8.2%,5.8%,-6.7%,18.4%,-4.9%,x
COCCNC(=S)Nc1ccc(Cl)c(Cl)c1,-20.1%,-2.5%,13.3%,-10.5%,-1.9%,-2.7%,x
O=C(Nc1ccc(N2CCN(C(=O)c3ccccc3)CC2)cc1)c1ccc([N+](=O)[O-])o1,u,-14.6%,u,-19.9%,25.1µM*,-0.7%,26.9*
COc1ccc(/C=N\NC(=O)c2cc(O)c(O)c(O)c2)cc1COc1ccc(C(=O)OCC(C)C)cc1,u,x,5.4%,7.9%,1.41µM*,u,33.8*
